# Results as given in PubChem BioAssay (EPA / NIEHS).
# Results filed as inconclusive are left out. Activity calls are given as the source filed them. How the source made its calls: active means hit-call score of the fitted dose curve at least 0.9, where 1 is the maximum; inconclusive means response in the unintended direction; inactive means score below 0.9.
# Target: human Thyroid hormone Receptor beta (TRb), THRB (gene 7068) (UniProt P10828)
# Assay: ATG_hTRb_XSP2: Attagene TRANS-FACTORIAL Multi-Species (XSP2) HepG2 Assay for human Thyroid hormone Receptor beta (TRb) (AID 2283840);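 further: actives raise reporter mRNA so potency reflects agonist-like gain of signal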
# Protocol: ATG_XSP2_multi-species_TRANS is a cell-based, multiplexed assay created by modifying the existing Attagene TRANS-FACTORIAL system to include a panel of nuclear receptors from some or all the following species: human (Homo sapiens), mouse (Mus musculus), frog (Xenopus laevis), zebrafish (Danio rerio), chicken (Gallus gallus), and turtle (Chrysemys picta). The ECOTOX-FACTORIAL format uses HepG2, a human liver cell line, with measurements taken at 24 hours after chemical dosing in a 24-well plate. Xsp2 included 3 nM 6-alpha-fluorotestosterone and 1.5 nM norgestrel to stimulate the androgen receptor.ATG_hTRb_XSP2 is one of 29 assay components measured or calculated from the ATG_XSP2_multi-species_TRANS assay. It is designed to make measurements of mRNA induction, a form of inducible reporter, as detected with fluorescence intensity signals by Reverse transcription polymerase chain reaction (RT-PCR) and Capillary electrophoresis technology.The assay endpoint ATG_hTRb_XSP2 was analyzed in the positive analysis fitting direction relative to DMSO as the negative control and baseline of activity. Using a type of inducible reporter, measures of mRNA for gain-of-signal activity can be used to understand the reporter gene at the transcription factor-level as they relate to the gene TR. Furthermore, this assay endpoint can be referred to as a primary readout, because this assay has produced multiple assay endpoints where this one serves a reporter gene function. To generalize the intended target to other relatable targets, this assay endpoint is annotated to the nuclear receptor intended target family, where the subfamily is non-steroidal.
# Human liver HepG2 cells are transiently transfected with multiple reporter transcription units (MRTUs) in 6-well plates using FuGene 6 reagent (Roche; 3 ml FuGene/1 mg DNA). The MRTU constructs are regulated by a cis-regulating element (promoter). […] A major difference between the CIS and TRANS system is that in CIS activities of endogenous TFs are measured, whereas the TRANS assay evaluates changes in activities of exogenous, chimeric NR-Gal4 proteins. […] At the end of 24 hour incubation, total RNA was isolated using TriZol reagent (Invitrogen). The isolated RNA is then reverse-transcribed using oligo(dT) primer and Mo-MLV reverse transcriptase (Invitrogen) with DNAse I (Ambion) treatment for 30 min. The one-tenth of the produced cDNA was amplified by PCR using Taq DNA polymerase (Invitrogen) and two reporter sequence-specific primers. The PCR products were fluorescently labeled by primer extension with 6-arboxyfluorescein (6-FAM) 5'-labeled reporter sequence-specific primer (2 min at 95 C, 20 s at 68 C and 10 min at 72 C) and these products were digested with 5U of HpaI (New England Biolabs) for 2h at 37 C. The fragments were purified using Qiaquick PCR columns (Qiagen), analyzed on an ABI 3130xL genetic analyzer (Applied Biosystems) with peak positions identified by using a set of X-rhodamine (ROX)-labeled MapMarker1000 molecular weight standards (BioVentures). The raw capillary electrophoresis data was processed using Attagraph software (Attagene).
# Sequence of human Thyroid hormone Receptor beta (TRb), THRB (gene 7068) (P10828 whole entry, looked up): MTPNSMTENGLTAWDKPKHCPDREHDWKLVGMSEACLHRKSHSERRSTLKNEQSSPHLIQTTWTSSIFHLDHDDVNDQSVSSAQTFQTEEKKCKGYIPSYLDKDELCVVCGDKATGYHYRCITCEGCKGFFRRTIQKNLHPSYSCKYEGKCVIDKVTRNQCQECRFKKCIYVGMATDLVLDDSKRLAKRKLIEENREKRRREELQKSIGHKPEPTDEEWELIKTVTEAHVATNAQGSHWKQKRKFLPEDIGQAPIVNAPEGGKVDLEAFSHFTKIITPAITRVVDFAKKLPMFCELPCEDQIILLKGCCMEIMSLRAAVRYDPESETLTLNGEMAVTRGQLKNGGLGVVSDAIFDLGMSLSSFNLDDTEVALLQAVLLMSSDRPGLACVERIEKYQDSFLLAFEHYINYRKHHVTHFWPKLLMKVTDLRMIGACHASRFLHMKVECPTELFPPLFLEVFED
row,Compound,outcome
1,CCCCOC(=O)c1ccccc1C(=O)OCCCC,inactive
2,COC(=O)N(OC)c1ccccc1COc1ccn(-c2ccc(Cl)cc2)n1,inactive
3,C#CCOS(=O)OC1CCCCC1Oc1ccc(C(C)(C)C)cc1 (configuration not stated),inactive
4,COP(=S)(OC)Oc1nc(Cl)c(Cl)cc1Cl,inactive
5,C=CC1(C)OC(=O)N(c2cc(Cl)cc(Cl)c2)C1=O (configuration not stated),inactive
6,CCCCC(CC)COC(=O)c1ccccc1C(=O)OCC(CC)CCCC (configuration not stated),inactive
7,CON(C)C(=O)Nc1ccc(Cl)c(Cl)c1,inactive
8,CO/C=C(/C(=O)OC)c1ccccc1Oc1cc(Oc2ccccc2C#N)ncn1,inactive
9,CCCC1COC(Cn2cncn2)(c2ccc(Cl)cc2Cl)O1 (configuration not stated),inactive
10,CCOP(=S)(OCC)SCn1c(=O)oc2cc(Cl)ccc21,inactive
11,CCCN(CCC)c1c([N+](=O)[O-])cc(S(N)(=O)=O)cc1[N+](=O)[O-],inactive
12,CC(C)Oc1cc(-n2nc(C(C)(C)C)oc2=O)c(Cl)cc1Cl,inactive
